Source: PubChem BioAssay (NCI)
About 83,000 compounds went through this panel and 20% of them were active in at least one assay; those are over-represented in the sample as a whole.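 The endpoint reported here, percent growth, reads 100 for growth as untreated, 0 for no net growth and -100 for all cells dead.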 Values without a mark were called inactive. Calls of active or inactive are those of the source. How the source made its calls: active means growth percent below 10; inactive means the rest.

Key:
Assay in all cases: NCI-60 one-dose screen, 48 h (100 = growth as untreated, 0 = no growth, -100 = all killed)
Conditions in all cases: 10 µM unless noted
[1] = test system: NCI-H23 lung
[2] = test system: NCI-H226 lung
[3] = test system: NCI-H322M lung
[4] = test system: HOP-62 NSCLC
[5] = test system: NCI-H460 lung
[6] = test system: HOP-92 NSCLC
[7] = test system: NCI-H522 lung
[8] = test system: A549/ATCC NSCLC
[9] = test system: 786-0 renal
[10] = test system: COLO 205 colon

SMILES | growth [1] | growth [2] | growth [3] [%] | growth [4] | growth [5] | growth [6] | growth [7] | growth [8] | growth [9] | growth [10]
CCN1C(=O)N(CC)C2Nn3c(s/c(=C\c4ccc(Cl)cc4Cl)c3=O)=NC21 (stereo not given) | 43.1% | 98.2% | 65.5 | 72.3% | 16.4% | 68.3% | 12.3% | 33% | 34% | -23% (active)
COc1ccc2c(c1)O/C(=C/c1ccc(OCC(=O)c3ccccc3)cc1)C2=O | 98.1% | 104% | 97.2 | 93.6% | 118% | 98.6% | 94.5% | 93.2% | 101% | 129%
COc1cc(Cn2ncc3ccc(NC(=O)c4cc5ccccc5oc4=N)cc32)cc(OC)c1OC | 80.8% | 88.6% | 89.6 | 64.9% | 91% | 71.9% | 20.3% | 50.7% | 68% | 55.1%
NC1=NCc2nc3ccccc3c(=O)n2C1 | 96.6% | 94.9% | 110 | 98.4% | 111% | 67.5% | 91.6% | 93.9% | 97.6% | 124%
Cc1c2c(c(C)c3c1oc1cc(O)ccc13)C(=O)N(CCN1CCCCC1)C2=O | 94.6% | 88.5% | 85.9 | 80% | 38.7% | 92.4% | 94.1% | 81.2% | 71.7% | 85.8%
CCCCCCN(CCCCCC)c1ccc(/C=C2/SC(=O)N(c3nc(N4CCCC4)nc(N4CCCC4)n3)C2=O)c(C)c1 | 47.2% | 92.5% | 99 | 119% | 57.5% | -3.12% (active) | 53.2% | 54.2% | 63.5% | 82.1%
Cc1ccc(Nc2ccc(Nc3ccc(C)cc3)c3c2C(=O)c2cccc(O)c2C3=O)cc1 | 84.5% | 73.1% | 108 | 101% | 88.3% | 70.4% | 90.6% | 103% | 111% | 102%
CCN(CC)CCCCCCNc1cc(OC)c(Cl)c2cccnc12 | 76.9% | 78.7% | 92.7 | 69.1% | 83.9% | 58.8% | 81.1% | 96.7% | 73.9% | 55.1%
CCCCCCCCCCCCCCCCCCOc1ccc(CC(=O)OCC[N+]2(C)CCCC2)cc1 | 93.2% | 92.6% | 102 | 101% | 99.7% | 110% | 96.8% | 97.2% | 96.2% | 107%
Nc1n[nH]c(-c2cc(Cl)ccc2O)c1-c1ccccc1 | 71.4% | 70.5% | 82.9 | 83.6% | 102% | 73.1% | 81.8% | 82.3% | 92.7% | 101%
O=C(CSc1nnc(-c2ccc(NC(=O)c3cccnc3)cc2)o1)Nc1cccc(Br)c1 | 92.8% | 97.7% | 97.2 | 99.2% | 103% | 88.7% | 41.4% | 95.1% | 94.2% | 88.4%
COc1ccc(-c2nc(SCCC(C)C)nc(N/N=C\c3cccc(Cl)c3)c2C#N)cc1 | 82.6% | 90% | 55.8 | 49.7% | 15.2% | 62.5% | 71.3% | 59.7% | 43.2% | 81.9%
CC1CC2Oc3ccc(Cl)cc3C(=O)N2O1 (stereo not given) | 99.5% | 99.3% | 126 | 101% | 108% | 86.4% | 108% | 98% | 104% | 108%
C=C1C(=O)O[C@H]2[C@H]1CC/C(COC(=O)C(=O)c1c[nH]c3ccccc13)=C\CC[C@@]1(C)O[C@@H]21 | -42.8% (active) | -61.6% (active) | 24.6 | 2.66% (active) | 6.72% (active) | -74.3% (active) | -62% (active) | 9.03% (active) | -75.8% (active) | -62.2% (active)
Cc1ccc(NS(=O)(=O)c2ccc3c(c2)C(=O)CC(c2ccc(C(=O)C(C)C)cc2)N3)cc1C (stereo not given) | 44.1% | 57.7% | 67.2 | 69.1% | 53.9% | 67.9% | 60.5% | 52.4% | 86.3% | 59.4%
O=C(O)C1CCC(=O)N1C(=O)OCc1ccccc1 (stereo not given) | 93.7% | 94.1% | 94 | 94.2% | 106% | 98.7% | 92.8% | 96.7% | 93% | 124%
COc1cc(/C=C2\C(=O)ON=C2C)cc(OC)c1OC | 98.6% | 100% | 95.1 | 97% | 110% | 87.8% | 98.5% | 96.1% | 103% | 105%
CCN(CC)CCn1nc2c3c(cccc3c1=O)-c1ccccc1-2 | 23.7% | -39.9% (active) | 30.6 | 11.1% | 3.42% (active) | -6.84% (active) | 10.8% | 1.36% (active) | 33.3% | 15.8%
COc1ccc(NC(=O)CSc2nc(C)c(C(C)=O)n2-c2ccc(Cl)cc2)cc1 | 90.6% | 86.6% | 100 | 88.5% | 102% | 106% | 78.1% | 97.1% | 106% | 102%
Cc1ccc(CCC(=O)Nc2ncc(Cc3cc(Cl)ccc3Cl)s2)o1 | 31.9% | 45.5% | 33.3 | 35.6% | 5.71% (active) | 56.6% | 3.08% (active) | 23.1% | 26.1% | 2.59% (active)
COc1ccc(-c2cc(-c3ccc(Nc4nc(Nc5ccc(Cl)cc5)nc(Nc5ccc(Cl)cc5)n4)cc3)nc(N)c2C#N)cc1 | 30% | 9.85% (active) | 113 | 86.8% | 57.6% | -53.8% (active) | 83.4% | 37% | 41.6% | 5.26% (active)
CC(=O)C(C)Cc1cc2c(cc1C)C(C)(C)CCC2(C)C (stereo not given) | 95.3% | 99.5% | 97.8 | 82.4% | 107% | 85.7% | 85.3% | 79.2% | 95.2% | 105%
NC[C@H](O)c1ccc(O)c(O)c1 | 98.8% | 109% | 110 | 105% | 103% | 65.8% | 102% | 109% | 108% | 109%
CCOC(=O)c1ccc(N2NC(=O)/C(=C/c3ccc([N+](=O)[O-])o3)C2=O)cc1 | 108% | 120% | 99.8 | 109% | 111% | 105% | 60.7% | -1.33% (active) | 116% | 129%
CCOC(=O)c1csc(NC(=O)COc2cccc(/C=C3\Oc4cc(OC)ccc4C3=O)c2)n1 | 90.7% | 89.5% | 99.7 | 125% | 107% | 62.6% | 49.8% | 94% | 110% | 110%
CCCCCCCCCCCC(c1ccccc1)[N+](C)(C)C (stereo not given) | 15.7% | 21% | 57.3 | 16.9% | 16.4% | -16.5% (active) | 5.04% (active) | 28.2% | 20.5% | -74.7% (active)
